Source: the supplement of paper PMC10811239

tested on: LEGO organoid PT (PTEN-/-; TP53-/-); test: bioluminescence (viable cell) signal fold change after vs before treatment, normalised to DMSO (ratio); higher = more tumour cell growth / less inhibition; conditions: 10 µM; treatment time 6 days
Method: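 Luc2-labelled iPSC-derived glioblastoma-like organoids (LEGOs, genotypes PT = PTEN-/-;TP53-/-, PTCC = plus CDKN2A/B-/-, PTN = plus NF1-/-) were treated with 10 uM drug for 6 days (applied every other day) at 37 C. Bioluminescence imaging was done before treatment and 2 days after the last dose. BLI signals were normalised to the DMSO control on the same day and then to the pre-treatment signal (N=3).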

SMILES	bioluminescence
COc1ccc2c(c1)c(CC(=O)O)c(C)n2C(=O)c1ccc(Cl)cc1 [Indometacin]	1.04
Nc1nc(NC2CC2)c2ncn([C@H]3C=C[C@@H](CO)C3)c2n1 [Abacavir]	1.2
CCc1nn(CCCN2CCN(c3cccc(Cl)c3)CC2)c(=O)n1CCOc1ccccc1.Cl [Nefazodone hydrochloride]	1.4
Cl.O=C1CC2(CCCC2)CC(=O)N1CCCCN1CCN(c2ncccn2)CC1 [Buspirone hydrochloride]	1.22
Nc1cccc2c1CN(C1CCC(=O)NC1=O)C2=O (centres undefined) [Lenalidomide]	2.02
C[C@@H](Oc1cc(-c2cnn(C3CCNCC3)c2)cnc1N)c1c(Cl)ccc(F)c1Cl [Crizotinib]	0.492
Nc1nc(=O)c2c(CCc3ccc(C(=O)N[C@@H](CCC(=O)[O-])C(=O)[O-])cc3)c[nH]c2[nH]1.Nc1nc(=O)c2c(CCc3ccc(C(=O)N[C@@H](CCC(=O)[O-])C(=O)[O-])cc3)c[nH]c2[nH]1.O.O.O.O.O.[Na+].[Na+].[Na+].[Na+] [Pemetrexed Disodium Hydrate]	1.33
CC(=O)OCC(=O)[C@@]1(O)CC[C@H]2[C@@H]3CCC4=CC(=O)C=C[C@]4(C)[C@H]3[C@@H](O)C[C@@]21C [Prednisolone-21-acetate]	0.578
CC(=O)OCC(=O)[C@@]1(O)[C@H](C)C[C@H]2[C@@H]3CCC4=CC(=O)C=C[C@]4(C)[C@@]3(F)[C@@H](O)C[C@@]21C [Dexamethason acetate]	1.76
